To fix the notation:
T1: RBFOX1 RRM RbFoxmut (Fox-RRM*) (Homo sapiens, UniProt Q9NWB1 109-208, R118D;E147R;N151S;E152T)
T1 sequence: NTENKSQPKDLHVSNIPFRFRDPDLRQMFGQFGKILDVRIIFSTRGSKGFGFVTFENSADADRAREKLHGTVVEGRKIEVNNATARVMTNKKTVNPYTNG

B1: UUACGGC (DNA:RNA)
RNA: GGGAGACCGGAAUUCAGAUUGUCCUUACGGCUUAAAUCCCGUCGUAGCCACCA
DNA 1: CAATCTGAATTCCGGTCTCCC
DNA 2: TGGTGGCTACGACGGGATT
B2: UUCGUUU (DNA:RNA)
RNA: B1 RNA with A27C, C28G, G29U, G30U, C31U
DNA 1: CAATCTGAATTCCGGTCTCCC
DNA 2: TGGTGGCTACGACGGGATT
B3: AAGUGAC (DNA:RNA)
RNA: B1 RNA with U25A, U26A, A27G, C28U, G30A
DNA 1: CAATCTGAATTCCGGTCTCCC
DNA 2: TGGTGGCTACGACGGGATT
B4: GAUGAAA (DNA:RNA)
RNA: GGGAGACCGGAAUUCAGAUUGUCCGAUGAAAUUAAAUCCCGUCGUAGCCACCA
DNA 1: CAATCTGAATTCCGGTCTCCC
DNA 2: TGGTGGCTACGACGGGATT
B5: ACAUGUU (DNA:RNA)
RNA: B1 RNA with U25A, U26C, C28U, G30U, C31U
DNA 1: CAATCTGAATTCCGGTCTCCC
DNA 2: TGGTGGCTACGACGGGATT
B6: CCGCCUC (DNA:RNA)
RNA: B1 RNA with U25C, U26C, A27G, G29C, G30U
DNA 1: CAATCTGAATTCCGGTCTCCC
DNA 2: TGGTGGCTACGACGGGATT
B7: GUGACCG (DNA:RNA)
RNA: B4 RNA with A26U, U27G, G28A, A29C, A30C, A31G
DNA 1: CAATCTGAATTCCGGTCTCCC
DNA 2: TGGTGGCTACGACGGGATT
B8: GUGAAUC (DNA:RNA)
RNA: B4 RNA with A26U, U27G, G28A, A30U, A31C
DNA 1: CAATCTGAATTCCGGTCTCCC
DNA 2: TGGTGGCTACGACGGGATT
B9: GCGUGAA (DNA:RNA)
RNA: B4 RNA with A26C, U27G, G28U, A29G
DNA 1: CAATCTGAATTCCGGTCTCCC
DNA 2: TGGTGGCTACGACGGGATT
B10: UUGACUG (DNA:RNA)
RNA: B1 RNA with A27G, C28A, G29C, G30U, C31G
DNA 1: CAATCTGAATTCCGGTCTCCC
DNA 2: TGGTGGCTACGACGGGATT
B11: GUCGUGA (DNA:RNA)
RNA: B4 RNA with A26U, U27C, A29U, A30G
DNA 1: CAATCTGAATTCCGGTCTCCC
DNA 2: TGGTGGCTACGACGGGATT
B12: GGUGAUU (DNA:RNA)
RNA: B4 RNA with A26G, A30U, A31U
DNA 1: CAATCTGAATTCCGGTCTCCC
DNA 2: TGGTGGCTACGACGGGATT
B13: GUGAUUG (DNA:RNA)
RNA: B4 RNA with A26U, U27G, G28A, A29U, A30U, A31G
DNA 1: CAATCTGAATTCCGGTCTCCC
DNA 2: TGGTGGCTACGACGGGATT
B14: GGUGAUG (DNA:RNA)
RNA: B4 RNA with A26G, A30U, A31G
DNA 1: CAATCTGAATTCCGGTCTCCC
DNA 2: TGGTGGCTACGACGGGATT
B15: GUGACUG (DNA:RNA)
RNA: B4 RNA with A26U, U27G, G28A, A29C, A30U, A31G
DNA 1: CAATCTGAATTCCGGTCTCCC
DNA 2: TGGTGGCTACGACGGGATT
B16: GUGAUCG (DNA:RNA)
RNA: B4 RNA with A26U, U27G, G28A, A29U, A30C, A31G
DNA 1: CAATCTGAATTCCGGTCTCCC
DNA 2: TGGTGGCTACGACGGGATT
B17: GUGAUUC (DNA:RNA)
RNA: B1 RNA with U25G, A27G, C28A, G29U, G30U
DNA 1: CAATCTGAATTCCGGTCTCCC
DNA 2: TGGTGGCTACGACGGGATT
B18: GGUGUGA (DNA:RNA)
RNA: B4 RNA with A26G, A29U, A30G
DNA 1: CAATCTGAATTCCGGTCTCCC
DNA 2: TGGTGGCTACGACGGGATT
B19: ACCUAUU (DNA:RNA)
RNA: B4 RNA with G25A, A26C, U27C, G28U, A30U, A31U
DNA 1: CAATCTGAATTCCGGTCTCCC
DNA 2: TGGTGGCTACGACGGGATT
B20: GCUCCGG (DNA:RNA)
RNA: B4 RNA with A26C, G28C, A29C, A30G, A31G
DNA 1: CAATCTGAATTCCGGTCTCCC
DNA 2: TGGTGGCTACGACGGGATT

We go through 20 molecules from paper PMC9911399, “Two distinct binding modes provide the RNA-binding protein RbFox with extraordinary sequence specificity”.

Substitutions are numbered along the chain they refer to; changes in the protein carry UniProt numbers. Whole data set: some 16,000 sequences, median “ka relative to ugcaugu” near 0.096, cut for the highest 2% near 0.35. Many of the other results were omitted from the sample, so the highest values are more common in it than they were.

For the experiment, the target named is T1, RBFOX1 RRM RbFoxmut (Fox-RRM*). Put plainly: EMSA; HiTS-Eq, 1 nM pool, 10 min; buffer printed only for the single-RNA assays: 10 mM Tris pH 7.5, 150 mM NaCl, 3.4 mM EDTA, 0.001% NP-40, 30 C. The settings on record: tags: His6 N-terminal (pET28a); label: 5' 32P. A digest of the protocol:
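A pool of RNA with 7 randomized nucleotides, 5′-radiolabelled and with DNA-annealed flanks, was equilibrated at 1 nM for 10 min in 50 µL with purified RbFox RRM, wild type or mutant, across increasing protein concentrations. Free RNA was separated by 8% native PAGE, excised, reverse-transcribed, barcoded by PCR and sequenced. Relative association constants were obtained from read-count changes of each RNA species versus the control reaction and normalised to the cognate motif.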
For the molecule B1, the binding signal is 0.0823 KA relative to UGCAUGU.

With B2, the binding signal was 0.112 KA relative to UGCAUGU.

As for B3, the binding signal is 0.0758 KA relative to UGCAUGU.

On to B4, for which the binding signal is 0.0758 KA relative to UGCAUGU.

Consider B5, for which the binding signal is 0.127 KA relative to UGCAUGU.

B6: the binding signal was 0.0617 KA relative to UGCAUGU.

As to B7, the binding signal is 0.162 KA relative to UGCAUGU.

On to B8, for which the binding signal was 0.42 KA relative to UGCAUGU.

With B9, the binding signal is 0.119 KA relative to UGCAUGU.

As to B10, the binding signal was 0.243 KA relative to UGCAUGU.

With B11, the binding signal is 0.126 KA relative to UGCAUGU.

On to B12, for which the binding signal is 0.0776 KA relative to UGCAUGU.

With B13, the binding signal is 0.454 KA relative to UGCAUGU.

As for B14, the binding signal is 0.412 KA relative to UGCAUGU.

For the molecule B15, the binding signal is 0.387 KA relative to UGCAUGU.

Turning to B16, the binding signal was 0.32 KA relative to UGCAUGU.

Take B17: the binding signal is 0.159 KA relative to UGCAUGU.

With B18, the binding signal was 0.112 KA relative to UGCAUGU.

In the case of B19, the binding signal is 0.107 KA relative to UGCAUGU.

In the case of B20, the binding signal was 0.0646 KA relative to UGCAUGU.
